# Calls of active or inactive are those of the source. The calls were made as follows: active = hit-call score of the fitted dose curve at least 0.9, where 1 is the maximum; inactive = score below 0.9.
# How the values were obtained:
# [1] = ATG_Ets_CIS: Attagene CIS-FACTORIAL HepG2 Assay for human Erythroblast Transformation Specific (ETS) (AID 2282941); conditions: HepG2 ETS cis-reporter transcription, actives raise or lower the signal
# Outline: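 HepG2 cells transfected with multiple cis-regulated reporter units measuring endogenous ETS-driven transcription, 24 h after dosing. Reporter mRNA quantified by RT-PCR with capillary electrophoresis; bidirectional fit relative to DMSO.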
# [2] = target: Hepatocyte nuclear factor 3-beta (Homo sapiens) (UniProt Q9Y261); experiment: ATG_FoxA2_CIS: Attagene CIS-FACTORIAL HepG2 Assay for human Forkhead box A2 (FOXA2) (AID 2282942); conditions: HepG2 cis-reporter transcription factor activity, 24 h; actives raise or lower the signal
# Chain of Hepatocyte nuclear factor 3-beta (Homo sapiens) (Q9Y261 whole entry, looked up): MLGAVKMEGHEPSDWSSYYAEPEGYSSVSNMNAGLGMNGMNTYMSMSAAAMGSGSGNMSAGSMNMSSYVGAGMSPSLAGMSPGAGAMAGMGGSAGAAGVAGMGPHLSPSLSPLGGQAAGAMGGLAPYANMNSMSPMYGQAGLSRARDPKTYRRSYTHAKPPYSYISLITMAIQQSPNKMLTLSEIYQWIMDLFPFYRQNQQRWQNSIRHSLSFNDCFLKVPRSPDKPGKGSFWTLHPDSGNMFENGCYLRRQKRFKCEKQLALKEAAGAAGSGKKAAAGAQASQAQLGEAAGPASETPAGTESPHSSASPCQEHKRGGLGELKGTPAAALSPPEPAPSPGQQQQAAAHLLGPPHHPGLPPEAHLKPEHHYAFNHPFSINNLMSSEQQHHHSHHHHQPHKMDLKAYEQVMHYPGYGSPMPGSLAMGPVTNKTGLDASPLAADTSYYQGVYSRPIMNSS
# Outline: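 Multiplexed cis-element reporter assay in transiently transfected HepG2. Twenty-four hours post-dosing, RNA was reverse-transcribed, amplified, FAM-labelled, HpaI-digested and separated by CE. Activity gain or loss relative to DMSO.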
# [3] = ATG_FoxO_CIS: Attagene CIS-FACTORIAL HepG2 Assay for human Forkhead box O (FoxO) (AID 2282943); conditions: HepG2 Attagene cis-reporter, FoxO element, mRNA; actives raise or lower the signal
# Outline: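 Endogenous transcription factor activity read from multiplexed cis-promoter reporter transcripts in transiently transfected HepG2, 24 h after dosing. Reporter RNA measured via RT-PCR plus capillary electrophoresis of FAM-labeled products; gain or loss relative to DMSO.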
# [4] = ATG_GATA_CIS: Attagene CIS-FACTORIAL HepG2 Assay for human GATA Binding Protein (AID 2282944); conditions: HepG2 GATA cis-element reporter, Attagene multiplex mRNA; actives raise or lower the signal
# Outline: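 Transfected cis-reporter HepG2 cells were treated with chemicals for 24 hours. Total RNA was then converted to cDNA, amplified with reporter-specific primers and analysed by fluorescent capillary electrophoresis, using DMSO-treated wells as baseline.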
# [5] = ATG_GLI_CIS: Attagene CIS-FACTORIAL HepG2 Assay for human Zinc Finger Protein GLI1 (AID 2282945); conditions: HepG2, Attagene cis-factorial reporter mRNA, GLI element; actives raise or lower the signal
# Outline: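 Bidirectional curve fits relative to DMSO, using reporter mRNA levels from RT-PCR plus capillary electrophoresis. Cells were HepG2 transiently carrying cis-regulated reporter constructs, harvested 24 h after dosing.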
# [6] = target: Bile acid receptor (Homo sapiens) (UniProt Q96RI1); experiment: ATG_IR1_CIS: Attagene CIS-FACTORIAL HepG2 Assay for human Nuclear Receptor Subfamily 1 Group H Member 4 (NR1H4), IR1 submotif (AID 2282946); conditions: IR1 reporter transcription, actives raise or lower the signal
# Chain of Bile acid receptor (Homo sapiens) (Q96RI1 whole entry, looked up, the tested form may be a part): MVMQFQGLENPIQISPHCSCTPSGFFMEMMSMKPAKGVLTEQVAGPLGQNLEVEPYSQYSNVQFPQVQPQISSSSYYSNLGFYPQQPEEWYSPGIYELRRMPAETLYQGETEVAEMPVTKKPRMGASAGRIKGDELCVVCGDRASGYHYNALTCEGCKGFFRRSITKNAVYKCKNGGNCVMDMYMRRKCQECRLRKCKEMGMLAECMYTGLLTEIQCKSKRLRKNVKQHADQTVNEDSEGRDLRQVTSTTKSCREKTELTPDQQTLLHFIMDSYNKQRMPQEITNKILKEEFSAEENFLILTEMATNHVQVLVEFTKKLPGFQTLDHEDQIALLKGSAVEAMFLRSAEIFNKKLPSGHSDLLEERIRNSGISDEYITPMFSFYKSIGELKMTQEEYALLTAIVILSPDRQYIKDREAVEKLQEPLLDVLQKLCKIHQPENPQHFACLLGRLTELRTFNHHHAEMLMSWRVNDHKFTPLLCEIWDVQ
# Outline: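 Cells (human HepG2) carry transiently transfected cis-promoter reporter transcription units. Compounds are incubated 24 h, total RNA is reverse-transcribed and amplified, and labelled fragments are resolved by capillary electrophoresis. Curves use DMSO as baseline.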
# [7] = ATG_GRE_CIS: Attagene CIS-FACTORIAL HepG2 Assay for human Glucocorticoid Response Elements (GRE) (AID 2282947); conditions: HepG2 GRE cis-reporter, Attagene multiplex mRNA; actives raise or lower the signal
# Outline: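 Transient MRTU transfection of human HepG2 liver cells; cis-regulated reporters report endogenous factors. 24 h dosing → RNA isolation → RT-PCR → 6-FAM primer extension → HpaI cut → CE fragment analysis. Bidirectional fit, DMSO negative control.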
# [8] = ATG_M_32_CIS: Attagene CIS-FACTORIAL HepG2 Assay for M32 Transcription Factor (Internal Marker) (AID 2282949); conditions: HepG2 Attagene cis-factorial M32 reporter, mRNA; actives raise or lower the signal;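 also: background control marker of the multiplexed CIS panel rather than a real target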
# Outline: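 Fluorescent capillary electrophoresis peaks of HpaI-digested, FAM-labelled RT-PCR reporter products give the signal. Source: transiently transfected human liver HepG2 cells, 24 h after chemical dosing; bidirectional fitting against DMSO.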
# [9] = ATG_M_06_CIS: Attagene CIS-FACTORIAL HepG2 Assay for M06 Transcription Factor (Internal Marker) (AID 2282950); conditions: HepG2 Attagene CIS-FACTORIAL M06 internal marker reporter; actives raise or lower the signal
# Outline: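 Cells (HepG2, transiently carrying cis-driven reporter units) receive chemical for 24 h before RNA isolation. Reporter cDNA is PCR-amplified, FAM-labelled by primer extension, HpaI-digested and sized on a capillary analyser.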
# [10] = target: Hypoxia-inducible factor 1-alpha (Homo sapiens) (UniProt Q16665); experiment: ATG_HIF1a_CIS: Attagene CIS-FACTORIAL HepG2 Assay for human Hypoxia Inducible Factor 1 (HIF1A) (AID 2282951); conditions: HepG2 Attagene cis-factorial HIF1a reporter transcription; actives raise or lower the signal
# Chain of Hypoxia-inducible factor 1-alpha (Homo sapiens) (Q16665 whole entry, looked up): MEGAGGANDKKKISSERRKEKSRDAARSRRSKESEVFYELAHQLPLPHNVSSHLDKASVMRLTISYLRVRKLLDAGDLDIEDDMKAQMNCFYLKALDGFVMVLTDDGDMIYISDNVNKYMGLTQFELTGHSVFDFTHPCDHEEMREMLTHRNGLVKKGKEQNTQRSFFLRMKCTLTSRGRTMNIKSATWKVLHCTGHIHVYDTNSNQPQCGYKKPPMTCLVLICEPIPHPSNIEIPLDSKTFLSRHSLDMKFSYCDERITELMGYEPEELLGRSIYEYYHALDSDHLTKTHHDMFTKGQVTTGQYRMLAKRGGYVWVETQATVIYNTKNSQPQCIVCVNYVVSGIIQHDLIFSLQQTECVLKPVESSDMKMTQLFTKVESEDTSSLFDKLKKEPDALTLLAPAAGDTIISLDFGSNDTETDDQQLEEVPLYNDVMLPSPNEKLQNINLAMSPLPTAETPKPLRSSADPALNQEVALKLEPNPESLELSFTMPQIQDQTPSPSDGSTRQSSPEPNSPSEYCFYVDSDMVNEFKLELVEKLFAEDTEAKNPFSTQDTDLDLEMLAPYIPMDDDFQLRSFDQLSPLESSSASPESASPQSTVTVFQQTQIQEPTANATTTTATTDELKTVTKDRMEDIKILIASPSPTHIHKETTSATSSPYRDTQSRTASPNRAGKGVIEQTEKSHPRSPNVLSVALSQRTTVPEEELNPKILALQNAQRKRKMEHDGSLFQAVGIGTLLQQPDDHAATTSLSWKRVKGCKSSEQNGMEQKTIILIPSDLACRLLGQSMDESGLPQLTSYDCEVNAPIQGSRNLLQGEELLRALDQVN
# Outline: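 Cis-element reporter constructs were transiently transfected into HepG2 cells, which were treated for 24 h; reporter RNA was reverse-transcribed, amplified, labelled and resolved by capillary electrophoresis.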
# [11] = target: Hepatocyte nuclear factor 6 (Homo sapiens) (UniProt Q9UBC0); experiment: ATG_HNF6_CIS: Attagene CIS-FACTORIAL HepG2 Assay for human Hepatocyte Nuclear Factor 6 (HNF6) (AID 2282952); conditions: HepG2 Attagene cis-factorial HNF6 reporter transcription; actives raise or lower the signal
# Chain of Hepatocyte nuclear factor 6 (Homo sapiens) (Q9UBC0 whole entry, looked up): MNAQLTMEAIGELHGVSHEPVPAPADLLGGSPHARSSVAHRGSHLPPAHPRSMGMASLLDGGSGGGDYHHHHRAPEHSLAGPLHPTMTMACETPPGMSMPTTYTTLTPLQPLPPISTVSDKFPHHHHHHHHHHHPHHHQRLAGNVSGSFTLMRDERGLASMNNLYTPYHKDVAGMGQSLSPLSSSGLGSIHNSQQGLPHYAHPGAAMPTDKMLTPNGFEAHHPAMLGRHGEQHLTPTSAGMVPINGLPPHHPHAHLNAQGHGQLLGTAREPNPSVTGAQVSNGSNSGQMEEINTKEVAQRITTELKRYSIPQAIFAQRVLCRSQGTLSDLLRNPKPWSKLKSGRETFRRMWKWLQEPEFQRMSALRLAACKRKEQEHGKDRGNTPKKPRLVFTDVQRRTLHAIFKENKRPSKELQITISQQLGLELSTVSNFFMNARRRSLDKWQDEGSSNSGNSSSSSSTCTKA
# Outline: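 Transiently transfected HepG2 cells expressing cis-regulated reporter transcription units were exposed to chemical for 24 h in a 24-well format. Reporter transcript abundance was determined by fluorescence capillary electrophoresis.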
# [12] = target: Heat shock factor protein 1 (Homo sapiens) (UniProt Q00613); experiment: ATG_HSE_CIS: Attagene CIS-FACTORIAL HepG2 Assay for human Heat Shock Transcription Factor 1 (HSE) (AID 2282953); conditions: HepG2 HSE cis-reporter, Attagene RNA transcription; actives raise or lower the signal
# Chain of Heat shock factor protein 1 (Homo sapiens) (Q00613 whole entry, looked up): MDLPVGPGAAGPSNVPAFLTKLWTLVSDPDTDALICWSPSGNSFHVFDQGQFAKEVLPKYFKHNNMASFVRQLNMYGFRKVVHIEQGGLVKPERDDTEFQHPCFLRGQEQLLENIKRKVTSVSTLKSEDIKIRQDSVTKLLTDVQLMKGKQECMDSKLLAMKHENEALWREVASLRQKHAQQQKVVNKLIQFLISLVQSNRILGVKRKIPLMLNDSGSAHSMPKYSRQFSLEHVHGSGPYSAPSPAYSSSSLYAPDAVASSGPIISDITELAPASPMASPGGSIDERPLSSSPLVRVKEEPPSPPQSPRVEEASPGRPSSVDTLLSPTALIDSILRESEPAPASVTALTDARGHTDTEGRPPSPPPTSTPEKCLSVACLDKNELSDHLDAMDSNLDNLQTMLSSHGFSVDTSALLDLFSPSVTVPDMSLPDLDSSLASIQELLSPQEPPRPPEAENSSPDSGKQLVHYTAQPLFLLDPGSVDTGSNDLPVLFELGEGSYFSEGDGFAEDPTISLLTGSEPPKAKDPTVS
# Outline: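 Liver-derived HepG2 cells carry transiently introduced multiple reporter units governed by cis promoters. Reporter RNA measured 24 h post-dose through reverse transcription, PCR amplification, fluorescent labelling and capillary electrophoresis, normalised to DMSO.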
# [13] = target: Paired box protein Pax-6 (Homo sapiens) (UniProt P26367); experiment: ATG_Pax6_CIS: Attagene CIS-FACTORIAL HepG2 Assay for human Paired Box 6 (PAX6) (AID 2282956); conditions: HepG2 CIS-FACTORIAL PAX6 reporter transcription, RNA readout; actives raise or lower the signal
# Chain of Paired box protein Pax-6 (Homo sapiens) (P26367 whole entry, looked up): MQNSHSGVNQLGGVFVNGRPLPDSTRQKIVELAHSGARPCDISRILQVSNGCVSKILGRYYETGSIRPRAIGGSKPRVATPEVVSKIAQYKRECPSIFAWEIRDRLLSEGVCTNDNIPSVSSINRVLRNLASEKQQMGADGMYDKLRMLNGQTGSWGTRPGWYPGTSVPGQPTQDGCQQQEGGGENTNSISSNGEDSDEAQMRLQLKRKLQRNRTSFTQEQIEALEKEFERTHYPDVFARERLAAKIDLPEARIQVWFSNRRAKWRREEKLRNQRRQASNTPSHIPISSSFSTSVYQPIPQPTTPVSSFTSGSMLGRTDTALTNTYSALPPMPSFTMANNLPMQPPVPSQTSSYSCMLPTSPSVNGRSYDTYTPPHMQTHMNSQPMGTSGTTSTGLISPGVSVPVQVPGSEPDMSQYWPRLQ
# Outline: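 HepG2 cells transiently transfected with cis-promoter-driven multiplexed reporter units sensing endogenous transcription factor activity; 24 h chemical exposure. Reporter mRNA quantified by RT-PCR, 6-FAM labelling, HpaI digestion and capillary electrophoresis; bidirectional fit versus DMSO baseline.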
# [14] = ATG_PXRE_CIS: Attagene CIS-FACTORIAL HepG2 Assay for human Pregnane X Receptor Element (PXRE) (AID 2282957); conditions: HepG2 Attagene CIS-FACTORIAL PXRE reporter, mRNA; actives raise or lower the signal
# Outline: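 Cis-element reporter mRNA in human hepatoma HepG2 cells is measured 24 h post-dosing by RT-PCR, primer-extension labeling and capillary electrophoresis; gain or loss of signal is fitted relative to DMSO.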
# [15] = ATG_RORE_CIS: Attagene CIS-FACTORIAL HepG2 Assay for human RAR-related Orphan Receptor Element (RORE) (AID 2282959); conditions: HepG2 Attagene cis-factorial RORE reporter, mRNA; actives raise or lower the signal
# Outline: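 Transfect HepG2 with MRTUs; treat 24 h; extract RNA; RT with oligo(dT); PCR with reporter-specific primers; 6-FAM primer extension; HpaI digest 2 h at 37 C; capillary electrophoresis. Fit vs DMSO, bidirectional.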
# [16] = ATG_Sox_CIS: Attagene CIS-FACTORIAL HepG2 Assay for human SRY-box transcription factor (SOX) (AID 2282960); conditions: HepG2 Attagene cis-factorial SOX reporter, mRNA; actives raise or lower the signal
# Outline: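 Fluorescence-labelled cDNA fragments from reporter transcripts, sized by CE, give the signal. Cells: HepG2, transiently transfected with cis-regulated reporter units. Exposure 24 h; DMSO negative control; bidirectional curve fitting.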
# [17] = ATG_MRE_CIS: Attagene CIS-FACTORIAL HepG2 Assay for human Metal Responsive Element (MRE) (AID 2282954); conditions: HepG2 MRE cis-reporter transcription, Attagene multiplex; actives raise or lower the signal
# Outline: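 Transient MRTU transfection of HepG2 (FuGene 6); 24 h dosing; total RNA → oligo(dT) RT, PCR, 6-FAM primer extension, HpaI cut, CE. Bidirectional fit vs DMSO.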
# [18] = ATG_PBREM_CIS: Attagene CIS-FACTORIAL HepG2 Assay for human Phenobarbital-responsive Enhancer Module (PBREM) (AID 2282955); conditions: HepG2 PBREM cis-reporter, Attagene multiplexed transcription; actives raise or lower the signal
# Outline: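 Multiplexed cis-reporter readout in human hepatoma HepG2 cells; PBREM-regulated transcript quantified after 24 h exposure by fluorescent RT-PCR fragment analysis. Signal changes up or down fitted relative to DMSO.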
# [19] = ATG_PPRE_CIS: Attagene CIS-FACTORIAL HepG2 Assay for human Peroxisome Proliferator-activated Response Element (PPRE) (AID 2282958); conditions: HepG2 PPRE cis-element reporter, Attagene transcription factor profiling; actives raise or lower the signal
# Outline: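 DMSO served as negative control and baseline for bidirectional curve fitting. Signal came from PPRE-regulated reporter mRNA in HepG2 cells, measured 24 h post-dosing by RT-PCR, 6-FAM primer extension and capillary electrophoresis.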
# [20] = ATG_ISRE_CIS: Attagene CIS-FACTORIAL HepG2 Assay for human Interferon Regulatory Factor 1 (IRF1) binding to an Interferon-Stimulated Response Element (ISRE) (AID 2282948); conditions: HepG2 ISRE cis-reporter (Attagene), mRNA transcription readout; actives raise or lower the signal
# Outline: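 Transiently transfected HepG2 cells carrying cis-element reporter units, dosed 24 hours. Reporter mRNA quantified by RT-PCR, fluorescent primer extension, HpaI digestion and capillary electrophoresis. Bidirectional fitting relative to DMSO.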
structure (smiles),measurement,setting,value
C[C@@H](Oc1ccc(Cl)cc1Cl)C(=O)O,outcome,[1],inactive
same,outcome,[2],inactive
same,outcome,[3],inactive
same,outcome,[4],inactive
same,outcome,[5],inactive
same,outcome,[6],inactive
same,outcome,[7],inactive
same,outcome,[8],inactive
same,outcome,[9],inactive
same,outcome,[10],inactive
same,outcome,[11],inactive
same,outcome,[12],inactive
same,outcome,[13],inactive
same,outcome,[14],inactive
same,outcome,[15],inactive
same,outcome,[16],inactive
CC(C)(c1ccc(OCC2CO2)cc1)c1ccc(OCC2CO2)cc1 (configuration not stated),outcome,[1],inactive
same,outcome,[2],inactive
same,outcome,[3],inactive
same,outcome,[4],inactive
same,outcome,[5],inactive
same,outcome,[7],inactive
same,outcome,[8],inactive
same,outcome,[9],inactive
same,AC50,[10],31.2 µM (active)
same,outcome,[11],inactive
same,AC50,[12],60.5 µM (active)
same,AC50,[17],31.8 µM (active)
same,outcome,[18],inactive
same,AC50,[13],39.2 µM (active)
same,outcome,[19],inactive
same,AC50,[15],33.4 µM (active)
same,outcome,[16],inactive
Cc1ccc2ccccc2c1C,outcome,[1],inactive
same,outcome,[2],inactive
same,outcome,[3],inactive
same,outcome,[4],inactive
same,outcome,[5],inactive
same,outcome,[7],inactive
same,outcome,[20],inactive
same,outcome,[8],inactive
same,outcome,[10],inactive
same,outcome,[12],inactive
same,outcome,[17],inactive
same,outcome,[18],inactive
same,outcome,[13],inactive
same,AC50,[14],10.1 µM (active)
same,outcome,[19],inactive
same,outcome,[15],inactive
same,outcome,[16],inactive
CC(C)OC(=O)Nc1ccccc1,outcome,[1],inactive
same,outcome,[2],inactive
same,outcome,[3],inactive
same,outcome,[4],inactive
same,outcome,[5],inactive
same,outcome,[20],inactive
same,outcome,[8],inactive
same,outcome,[10],inactive
same,outcome,[11],inactive
same,outcome,[12],inactive
same,outcome,[17],inactive
same,outcome,[18],inactive
same,outcome,[13],inactive
same,AC50,[14],100 µM (active)
same,outcome,[16],inactive
c1ccc(N=NNc2ccccc2)cc1,outcome,[1],inactive
same,AC50,[2],25.7 µM (active)
same,outcome,[3],inactive
same,outcome,[4],inactive
same,AC50,[5],163 µM (active)
same,outcome,[20],inactive
same,outcome,[8],inactive
same,outcome,[9],inactive
same,outcome,[10],inactive
same,outcome,[11],inactive
same,AC50,[12],151 µM (active)
same,outcome,[18],inactive
same,AC50,[13],125 µM (active)
same,AC50,[14],25.8 µM (active)
same,AC50,[19],21.7 µM (active)
same,outcome,[15],inactive
same,AC50,[16],145 µM (active)
N#Cc1ccccn1,outcome,[1],inactive
same,outcome,[2],inactive
same,outcome,[3],inactive
same,outcome,[4],inactive
same,outcome,[5],inactive
same,outcome,[20],inactive
same,outcome,[8],inactive
same,outcome,[9],inactive
same,outcome,[10],inactive
same,outcome,[11],inactive
same,outcome,[17],inactive
same,outcome,[18],inactive
same,outcome,[13],inactive
same,outcome,[14],inactive
same,outcome,[15],inactive
same,outcome,[16],inactive
CCCCCCCCc1ccc(O)cc1,outcome,[1],inactive
same,outcome,[2],inactive
same,outcome,[3],inactive
same,outcome,[4],inactive
same,outcome,[5],inactive
same,outcome,[7],inactive
same,outcome,[20],inactive
same,outcome,[8],inactive
same,outcome,[10],inactive
same,outcome,[11],inactive
same,outcome,[12],inactive
same,outcome,[17],inactive
same,outcome,[18],inactive
same,outcome,[13],inactive
same,outcome,[14],inactive
same,outcome,[19],inactive
same,outcome,[15],inactive
same,outcome,[16],inactive
COP(=S)(OC)Oc1ccc(S(=O)(=O)N(C)C)cc1,outcome,[1],inactive
same,outcome,[2],inactive
same,outcome,[3],inactive
same,outcome,[4],inactive
same,outcome,[5],inactive
same,outcome,[7],inactive
same,outcome,[8],inactive
same,outcome,[9],inactive
same,outcome,[10],inactive
same,outcome,[11],inactive
same,outcome,[12],inactive
same,outcome,[18],inactive
same,outcome,[13],inactive
same,AC50,[14],26.8 µM (active)
same,outcome,[15],inactive
same,outcome,[16],inactive

# Reference: PubChem BioAssay (EPA / NIEHS)
